The list is not random: actives were taken first. Their share in the collection is about 4.1%.
NSD2 HMT inh = NSD2 histone methyltransferase inhibitors, primary screen, biochemical, AlphaScreen, single concentration, set 2; NSD2 peptide methylation, 120 min; hit rate 0.54% among 310,000; AID 743445, 2014; Histone-lysine N-methyltransferase NSD2 (Homo sapiens), O96028; inhibition, % at 12.5 µM; in the data active = inhibition above about 50%
PglD DTNB = C. jejuni PglD acetyltransferase inhibitors, primary screen, biochemical, DTNB colorimetric, single point; UDP-N-acetylbacillosamine N-acetyltransferase PglD (Campylobacter jejuni); purified PglD enzyme, DTNB colorimetric CoA detection; inhibition, % at 12.5 µM; hit rate 0.098% among 360,000; in the data active = inhibition above about 16%, passing the limit was not always enough; inconclusive = no clear call, values can overlap the other calls
F508del corr = F508del CFTR correction, initial screen, CFBE line, single point | AID 720511, 2013 | activity (quench increase), % at 7.58 µM | CFBE cells, YFP halide quenching; stimulated with forskolin plus potentiator P3; % fluorescence drop versus neutral controls | hit rate 0.36% among 350,000;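 active = mean added fluorescence quench of at least 8% versus neutral control, with both replicates also reaching 8%; inconclusive = only one of the mean or replicate conditions met; inactive = mean below 8% and not both replicates reaching 8%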;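 also: cells transiently co-express mutant CFTR-F508del with the halide-sensitive YFP; corrector assay measuring rescue of mutant channel to the surface after 24 h compound exposure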
ALR H2O2 inh = inhibitors of human ALR sulfhydryl oxidase, primary screen, biochemical, H2O2 detection, HRP-luminol luminescence, single point. hit rate 3.8% among 290,000. FAD-linked sulfhydryl oxidase ALR (Homo sapiens), P55789. AID 485317, 2010. inhibition, % (test concentration not listed). purified ALR, DTT oxidation;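 active = mean replicate inhibition above about 79%, with every replicate also reaching it, limit read from the data; inconclusive = only one of the two criteria met; inactive = mean below limit and not every replicate reaching it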
Target sequence (P55789 whole entry, looked up): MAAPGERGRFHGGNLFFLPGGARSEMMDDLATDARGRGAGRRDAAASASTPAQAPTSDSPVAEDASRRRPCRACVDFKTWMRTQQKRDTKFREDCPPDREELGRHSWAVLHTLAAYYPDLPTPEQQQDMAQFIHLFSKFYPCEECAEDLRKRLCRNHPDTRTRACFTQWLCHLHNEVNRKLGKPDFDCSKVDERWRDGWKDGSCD
Casp6 inh = human caspase-6 inhibitors, primary screen, biochemical, VEID-R110 fluorescence, single point, set 2 | P55212 | purified caspase-6, Z-VEID-R110 cleavage fluorescence | AID 686996, 2013 | inhibition, % at 12.5 µM | hit rate 0.53% among 350,000;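 active = mean inhibition across replicates at least about 35%, with every replicate also reaching that limit, limit read from the data; inconclusive = only one of the two criteria met; inactive = neither criterion met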;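 also: 0% = median of neutral control wells and 100% = no fluorescence left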
Target sequence (P55212 24-179 limits assumed): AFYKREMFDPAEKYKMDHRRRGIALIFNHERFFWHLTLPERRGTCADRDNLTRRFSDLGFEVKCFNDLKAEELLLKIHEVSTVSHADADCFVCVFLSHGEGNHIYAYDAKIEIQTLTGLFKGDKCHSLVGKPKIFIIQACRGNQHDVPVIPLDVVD
Target sequence (P55212 194-293 limits assumed): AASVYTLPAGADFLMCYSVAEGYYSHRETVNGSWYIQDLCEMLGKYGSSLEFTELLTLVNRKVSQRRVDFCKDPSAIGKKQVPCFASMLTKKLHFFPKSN
HIV Env fusion = inhibitors of HIV-1 Env-driven cell-cell fusion, primary screen, HeLa-JRFL effector, CEM21 target cells, luciferase; inhibition, % at 12.3 µM; hit rate 1.1% among 360,000;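 active = mean replicate inhibition score of at least 50 and every replicate individually at or above 50; inconclusive = only one of the two criteria met; inactive = mean below 50 and not all replicates reaching 50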;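 also: 0% = plate neutral controls and 100% = maraviroc near 300 nM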
The depositor's hits bear a star; i = inactive; ? = inconclusive; . = not tested or not shown; [ ] = remark or other dose.

SMILES	NSD2 HMT inh	PglD DTNB	F508del corr	ALR H2O2 inh	Casp6 inh	HIV Env fusion
CN(C)C(=O)c1ccc(-c2ccc([C@H]3[C@@H](CO)N4CCCCN(C(=O)C5CCCC5)C[C@H]34)cc2)cc1	.	8	-1	.	2	.
O=C(NN1C(=O)/C(=C/c2cccs2)SC1=S)c1cccnc1	4	-1	1	.	9	-4
Cn1nc(C(=O)Nc2ccccc2N2CCCC2)c2ccccc2c1=O	10	-2	-2	92*	1	4
Cc1cc(C)cc(NC(=O)Cc2ccc(S(=O)(=O)N3CCCC3)s2)c1	0	3	0	-5	51*	13
COc1ccccc1S(=O)(=O)N[C@@H]1CC[C@H](CCNC(=O)C2CC2)O[C@H]1CO	.	2	0	.	-2	-1[16.7 µM]
COc1cccc(N2CCN(C(=O)c3ccc(CS(=O)Cc4ccccc4Cl)o3)CC2)c1 (stereo unspecified)	2	3	0	52	-1	-3
Cn1c(CO)cnc1SCC(=O)c1ccc(Cl)cc1	-5	.	3	99*	-3	9
C[C@@H]1CCCCO[C@H](CN(C)C(=O)c2ccccc2)[C@@H](C)CN([C@H](C)CO)C(=O)c2cc(NC(=O)Nc3ccc(C(F)(F)F)cc3)ccc2O1	.	-3	3	.	-2	-9[16.7 µM]
O=C(CSc1nccc(=O)[nH]1)Nc1ccc(S(=O)(=O)N2CCOCC2)cc1	.	-1	0	99*	0	.
CC(C)NC(=O)N1c2ccccc2Sc2ccccc21	-2	-6	0	73	-1	5
COc1ccccc1-c1cn(CC[C@@H]2CC[C@H](NC(=O)C3CCCC3)[C@@H](CO)O2)nn1	.	.	-1	.	0	.
COCCCN1CC(=O)N2C(c3cccc(C)c3)c3[nH]c4ccccc4c3C[C@H]2C1=O (stereo partly specified)	0	1	3	-5	2	1
O=C(CSc1nc(=O)n2cc(Cl)ccc2n1)Nc1ccc2c(c1)OCCO2	3	1	5	99*	24	-39
COc1ccc(CN(C)C(=O)c2ccc(OCC(=O)Nc3cccc(C(F)(F)F)c3)c(OC)c2)c(OC)c1	-2	-6	0	19	57*	76*
CC(=O)NC(Cc1c[nH]c2ccccc12)C(=O)NCc1ccco1 (stereo unspecified)	-5	-2	-3	-5	-2	11
O=C(/C=C/c1ccco1)OCC(=O)N1CCCCC1	4	7	1	2	50*	.
C=CCNc1nc(Cl)nc(NCc2ccco2)n1	-1	-2	1	37	-3	-41
CCCCSc1nc2ccc(Nc3nc(N4CCOCC4)nc(N4CCOCC4)n3)cc2s1	.	1	.	90*	.	.
COc1ccc(Nc2ccc(Nc3ccc(OC)cc3)nn2)cc1	2	-7	1	-11	.	5
O=C(NCC(=O)N1CCN(c2ccccc2O)CC1)c1ccco1	-4	-1	3	90*	4	-14
COc1ccc(NC(=O)c2c3c(nc4ccccc24)CCC3)cc1	1	-2	.	4	.	4
COc1ccccc1-c1cc(NC=O)c2ncc(-c3cccc(C(C)=O)c3)n2c1	2	-1	0	.	3	67*
COc1cc(NC(=O)CN(c2ccc(C)cc2)S(=O)(=O)c2c(C)n[nH]c2C)cc(OC)c1	1	0	.	3	.	-70
O=C(CC(c1ccccc1)c1ccccc1)Nc1ccc(O)cc1	-1	3	-3	99*	1	-54
COc1ccc(N=Nc2c(N)n[nH]c2N)cc1	15	1	-1	78*	-2	-22
SMILES	NSD2 HMT inh	PglD DTNB	F508del corr	ALR H2O2 inh	Casp6 inh	HIV Env fusion
Cc1ccc(S(=O)(=O)Nc2ccc3c(c2)C(=O)N([C@@H](C)CO)C[C@@H](C)[C@@H](CN(C)S(=O)(=O)c2ccc(C)cc2)OCCCC[C@H](C)O3)cc1	.	5	4	.	-1	-27[16.7 µM]
COc1ccc(-c2c(S(=O)(=O)c3ccccc3)cnn2-c2ccccc2)cc1	-2	1	.	-2	.	63*
COc1ccc2c3c([nH]c2c1)[C@@H](CO)N(C(=O)c1ccc(F)cc1)CC31CCN(C(=O)CC2CC2)CC1	.	.	2	.	.	.
O=C(CSc1nc(O)c(Cc2ccccc2)c(=O)[nH]1)Nc1ccccc1	3	.	.	99*	.	-55
CCCC#Cc1ccc(CC[C@H]2O[C@H]3CC[C@@H](CO)O[C@H]3C[C@H]2n2cc(C(C)(C)O)nn2)cc1	.	.	4	.	-1	.
COc1ccc(C2Nc3ccccc3NC3=C2C(=O)CC(C)(C)C3)cc1O (stereo unspecified)	17	-1	-1	.	10	-43
COc1cc([N+](=O)[O-])ccc1-c1ccc(C(=O)Nc2ccc(NC(C)=O)cc2)o1	0	-3	-1	98*	-1	.
Cc1ccc(S(=O)(=O)/N=C(\CCl)N2CCOCC2)cc1	.	1	.	97*	11	8
COc1cccc(N(C(=O)c2cnccn2)C(C(=O)NC2CCCCC2)c2ccc(Cl)cc2)c1 (stereo unspecified)	-3	8	.	-3	.	i
Cc1cc(=O)[nH]c(SCC(=O)Nc2ccc(C(=O)O)cc2)n1	1	-1	.	99*	1	-42
Cc1nc2ccc(NC(=O)CCS(=O)(=O)c3ccc(Cl)cc3)cc2s1	0	.	.	.	-2	23
Cc1ccc(/C=N/Nc2ccc(C(=O)O)cc2)s1	.	6	3	99*	5	64*
CN1C(=O)c2cc(NC(=O)c3cscn3)ccc2OC[C@@H]2O[C@@H](CC(=O)NCc3ccc(Cl)c(Cl)c3)CC[C@H]21	.	2	-1	.	-1	57*[16.7 µM]
CCC(=O)Nc1cccc2cccnc12	1	-1	-1	-3	-4	6
C[C@@H]1CN([C@@H](C)CO)C(=O)c2cc(C3=CCCC3)cnc2O[C@@H]1CN(C)Cc1ccc(C(=O)O)cc1	.	-2	0	.	-4	60*[16.7 µM]
CC(C)CC#Cc1ccc2c(c1)O[C@@H](CN(C)C)[C@@H](C)CN([C@@H](C)CO)S2(=O)=O	.	3	-3	.	-2	-16[16.7 µM]
C/C(=N\NC(=O)Cc1ccc(F)cc1)c1ccc(O)cc1	3	.	-2	99*	0	-9
CC(=O)SCC(=O)N=c1sc2cc(F)ccc2n1C	.	.	.	99*	.	.
CCCC(=O)Nc1ccc2c(c1)OC[C@H](C)N(CCc1ccccc1)C[C@@H](C)[C@@H](OC)CN(C)C2=O	.	.	0	.	.	.

Assay outcomes: PubChem, Broad Institute
